How the values were obtained:
Experiment in all cases: PBM; 200 nM protein, PBS
Details in all cases: dsDNA, one strand shown
[1] = target: HESX1 (Homo sapiens, UniProt Q9UBX0 95-180, R165K)
[2] = target: HESX1 (Homo sapiens, UniProt Q9UBX0 95-180)
[3] = target: SHOX (Homo sapiens, UniProt O15266 103-189)
[4] = target: SHOX (Homo sapiens, UniProt O15266 103-189, R173C)
[5] = target: HESX1 (Homo sapiens, UniProt Q9UBX0 95-180, R109Q)
[6] = target: HESX1 (Homo sapiens, UniProt Q9UBX0 95-180, P111T)
Chain of HESX1 (Homo sapiens, UniProt Q9UBX0 95-180, P111T) (Q9UBX0 95-180 P111T): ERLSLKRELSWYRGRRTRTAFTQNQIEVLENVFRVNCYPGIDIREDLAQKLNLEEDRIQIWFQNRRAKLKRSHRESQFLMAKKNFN

[7] = target: HESX1 (Homo sapiens, UniProt Q9UBX0 95-180, F115L)
Chain of HESX1 (Homo sapiens, UniProt Q9UBX0 95-180, F115L) (Q9UBX0 95-180 F115L): as the sequence (Q9UBX0 95-180 P111T) above, with T17P, F21L counted along it

[8] = target: ALX4 (Homo sapiens, UniProt Q9H161 200-286)
Chain of ALX4 (Homo sapiens, UniProt Q9H161 200-286) (Q9H161 200-286): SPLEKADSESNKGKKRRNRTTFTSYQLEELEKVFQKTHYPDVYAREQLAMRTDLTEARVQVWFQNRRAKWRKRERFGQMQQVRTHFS

[9] = target: PRRX1 (Homo sapiens, UniProt P54821 80-166, F113S)
Chain of PRRX1 (Homo sapiens, UniProt P54821 80-166, F113S) (P54821 80-166 F113S): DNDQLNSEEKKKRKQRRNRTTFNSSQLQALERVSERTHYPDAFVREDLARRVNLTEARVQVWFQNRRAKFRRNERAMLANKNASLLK

[10] = target: ALX4 (Homo sapiens, UniProt Q9H161 200-286, Q225E)
Chain of ALX4 (Homo sapiens, UniProt Q9H161 200-286, Q225E) (Q9H161 200-286 Q225E): as the sequence (Q9H161 200-286) above, with Q26E counted along it

[11] = target: MSX2 (Homo sapiens, UniProt P35548 130-214, R199I)
Chain of MSX2 (Homo sapiens, UniProt P35548 130-214, R199I) (P35548 130-214 R199I): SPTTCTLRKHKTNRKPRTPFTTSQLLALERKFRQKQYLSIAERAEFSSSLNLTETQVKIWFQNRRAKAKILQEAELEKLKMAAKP

[12] = target: ALX1 (Homo sapiens, UniProt Q15699 118-204, L144V)
Chain of ALX1 (Homo sapiens, UniProt Q15699 118-204, L144V) (Q15699 118-204 L144V): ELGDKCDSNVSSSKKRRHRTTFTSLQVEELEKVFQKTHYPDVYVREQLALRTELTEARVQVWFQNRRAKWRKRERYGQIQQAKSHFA

[13] = target: ALX1 (Homo sapiens, UniProt Q15699 118-204, L144R)
Chain of ALX1 (Homo sapiens, UniProt Q15699 118-204, L144R) (Q15699 118-204 L144R): as the sequence (Q15699 118-204 L144V) above, with V27R counted along it

[14] = target: PROP1 (Homo sapiens, UniProt O75360 56-141)
Chain of PROP1 (Homo sapiens, UniProt O75360 56-141) (O75360 56-141): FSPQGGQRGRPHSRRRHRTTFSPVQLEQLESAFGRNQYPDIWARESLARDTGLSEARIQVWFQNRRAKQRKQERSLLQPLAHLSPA

[15] = target: PROP1 (Homo sapiens, UniProt O75360 56-141, R99H)
Chain of PROP1 (Homo sapiens, UniProt O75360 56-141, R99H) (O75360 56-141 R99H): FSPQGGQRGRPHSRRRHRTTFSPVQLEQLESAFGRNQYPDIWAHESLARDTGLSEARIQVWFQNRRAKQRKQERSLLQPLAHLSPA

[16] = target: ALX3 (Homo sapiens, UniProt O95076 139-225, L168Q)
Chain of ALX3 (O95076 139-225 L168Q): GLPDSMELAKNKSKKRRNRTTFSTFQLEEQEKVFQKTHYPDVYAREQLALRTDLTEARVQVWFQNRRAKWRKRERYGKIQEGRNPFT

[17] = target: PROP1 (Homo sapiens, UniProt O75360 56-141, F88S)
Chain of PROP1 (Homo sapiens, UniProt O75360 56-141, F88S) (O75360 56-141 F88S): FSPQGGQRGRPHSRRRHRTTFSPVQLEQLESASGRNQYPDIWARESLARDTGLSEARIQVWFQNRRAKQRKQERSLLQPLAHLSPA

[18] = target: MSX2 (Homo sapiens, UniProt P35548 130-214, F161Y)
Chain of MSX2 (Homo sapiens, UniProt P35548 130-214, F161Y) (P35548 130-214 F161Y): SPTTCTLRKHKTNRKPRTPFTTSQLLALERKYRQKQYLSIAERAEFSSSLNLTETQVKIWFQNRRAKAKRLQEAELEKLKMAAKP

[19] = target: ALX1 (Homo sapiens, UniProt Q15699 118-204)
Chain of ALX1 (Homo sapiens, UniProt Q15699 118-204) (Q15699 118-204): as the sequence (Q15699 118-204 L144V) above, with V27L counted along it

[20] = target: PRRX1 (Homo sapiens, UniProt P54821 80-166)
Chain of PRRX1 (Homo sapiens, UniProt P54821 80-166) (P54821 80-166): as the sequence (P54821 80-166 F113S) above, with S34F counted along it

Chain of HESX1 (Homo sapiens, UniProt Q9UBX0 95-180, R165K) (Q9UBX0 95-180 R165K): as the sequence (Q9UBX0 95-180 P111T) above, with T17P, R71K counted along it
Chain of SHOX (Homo sapiens, UniProt O15266 103-189, R173C) (O15266 103-189 R173C): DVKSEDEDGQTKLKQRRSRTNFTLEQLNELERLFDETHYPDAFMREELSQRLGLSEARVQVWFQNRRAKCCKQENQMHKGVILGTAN
Chain of HESX1 (Homo sapiens, UniProt Q9UBX0 95-180, R109Q) (Q9UBX0 95-180 R109Q): as the sequence (Q9UBX0 95-180 P111T) above, with R15Q, T17P counted along it
Chain of HESX1 (Homo sapiens, UniProt Q9UBX0 95-180) (Q9UBX0 95-180): as the sequence (Q9UBX0 95-180 P111T) above, with T17P counted along it
Chain of SHOX (Homo sapiens, UniProt O15266 103-189) (O15266 103-189): as the sequence (O15266 103-189 R173C) above, with C71R counted along it

Sequence	binding signal [1]	binding signal [2]	binding signal [3]	binding signal [4]	binding signal [5]	binding signal [6]	binding signal [7]	binding signal [8]	binding signal [9]	binding signal [10]	binding signal [11]	binding signal [12]	binding signal [13]	binding signal [14]	binding signal [15]	binding signal [16]	binding signal [17]	binding signal [18]	binding signal [19]	binding signal [20]
ATTAATGC	8.93 upbm affinity estimate (log intensity, higher = more binding, comparable within an allelic series)	9.02 upbm affinity estimate (log intensity, higher = more binding, comparable within an allelic series)																		
CCGAGCGG	6.41 upbm affinity estimate (log intensity, higher = more binding, comparable within an allelic series)	6.46 upbm affinity estimate (log intensity, higher = more binding, comparable within an allelic series)	6.99 upbm affinity estimate (log intensity, higher = more binding, comparable within an allelic series)	7.07 upbm affinity estimate (log intensity, higher = more binding, comparable within an allelic series)	6.48 upbm affinity estimate (log intensity, higher = more binding, comparable within an allelic series)	6.49 upbm affinity estimate (log intensity, higher = more binding, comparable within an allelic series)	6.36 upbm affinity estimate (log intensity, higher = more binding, comparable within an allelic series)													
CCTTCGAG	6.45 upbm affinity estimate (log intensity, higher = more binding, comparable within an allelic series)	6.39 upbm affinity estimate (log intensity, higher = more binding, comparable within an allelic series)	7.09 upbm affinity estimate (log intensity, higher = more binding, comparable within an allelic series)	7.23 upbm affinity estimate (log intensity, higher = more binding, comparable within an allelic series)	6.55 upbm affinity estimate (log intensity, higher = more binding, comparable within an allelic series)	6.56 upbm affinity estimate (log intensity, higher = more binding, comparable within an allelic series)	6.63 upbm affinity estimate (log intensity, higher = more binding, comparable within an allelic series)													
CCAATTAC	12.8 upbm affinity estimate (log intensity, higher = more binding, comparable within an allelic series)	12.9 upbm affinity estimate (log intensity, higher = more binding, comparable within an allelic series)	12.2 upbm affinity estimate (log intensity, higher = more binding, comparable within an allelic series)	9.4 upbm affinity estimate (log intensity, higher = more binding, comparable within an allelic series)	9.36 upbm affinity estimate (log intensity, higher = more binding, comparable within an allelic series)	11.3 upbm affinity estimate (log intensity, higher = more binding, comparable within an allelic series)	7.75 upbm affinity estimate (log intensity, higher = more binding, comparable within an allelic series)	13.8 upbm affinity estimate (log intensity, higher = more binding, comparable within an allelic series)	11.1 upbm affinity estimate (log intensity, higher = more binding, comparable within an allelic series)	13.1 upbm affinity estimate (log intensity, higher = more binding, comparable within an allelic series)	12.8 upbm affinity estimate (log intensity, higher = more binding, comparable within an allelic series)	11.8 upbm affinity estimate (log intensity, higher = more binding, comparable within an allelic series)	11.4 upbm affinity estimate (log intensity, higher = more binding, comparable within an allelic series)	11.5 upbm affinity estimate (log intensity, higher = more binding, comparable within an allelic series)	11.7 upbm affinity estimate (log intensity, higher = more binding, comparable within an allelic series)	10.6 upbm affinity estimate (log intensity, higher = more binding, comparable within an allelic series)	7.57 upbm affinity estimate (log intensity, higher = more binding, comparable within an allelic series)	13.5 upbm affinity estimate (log intensity, higher = more binding, comparable within an allelic series)	12.5 upbm affinity estimate (log intensity, higher = more binding, comparable within an allelic series)	13.4 upbm affinity estimate (log intensity, higher = more binding, comparable within an allelic series)
AATTAAGC	11.5 upbm affinity estimate (log intensity, higher = more binding, comparable within an allelic series)	11.6 upbm affinity estimate (log intensity, higher = more binding, comparable within an allelic series)	11.9 upbm affinity estimate (log intensity, higher = more binding, comparable within an allelic series)	9.54 upbm affinity estimate (log intensity, higher = more binding, comparable within an allelic series)	9.03 upbm affinity estimate (log intensity, higher = more binding, comparable within an allelic series)	10.5 upbm affinity estimate (log intensity, higher = more binding, comparable within an allelic series)	7.7 upbm affinity estimate (log intensity, higher = more binding, comparable within an allelic series)	13.7 upbm affinity estimate (log intensity, higher = more binding, comparable within an allelic series)	11 upbm affinity estimate (log intensity, higher = more binding, comparable within an allelic series)	12.9 upbm affinity estimate (log intensity, higher = more binding, comparable within an allelic series)	12.2 upbm affinity estimate (log intensity, higher = more binding, comparable within an allelic series)	11.6 upbm affinity estimate (log intensity, higher = more binding, comparable within an allelic series)	11.2 upbm affinity estimate (log intensity, higher = more binding, comparable within an allelic series)	11.2 upbm affinity estimate (log intensity, higher = more binding, comparable within an allelic series)	11 upbm affinity estimate (log intensity, higher = more binding, comparable within an allelic series)	10.4 upbm affinity estimate (log intensity, higher = more binding, comparable within an allelic series)	7.71 upbm affinity estimate (log intensity, higher = more binding, comparable within an allelic series)	12.9 upbm affinity estimate (log intensity, higher = more binding, comparable within an allelic series)	12.2 upbm affinity estimate (log intensity, higher = more binding, comparable within an allelic series)	13.3 upbm affinity estimate (log intensity, higher = more binding, comparable within an allelic series)
CCCAGGCG	6.31 upbm affinity estimate (log intensity, higher = more binding, comparable within an allelic series)	6.34 upbm affinity estimate (log intensity, higher = more binding, comparable within an allelic series)	6.92 upbm affinity estimate (log intensity, higher = more binding, comparable within an allelic series)	7.04 upbm affinity estimate (log intensity, higher = more binding, comparable within an allelic series)	6.42 upbm affinity estimate (log intensity, higher = more binding, comparable within an allelic series)	6.32 upbm affinity estimate (log intensity, higher = more binding, comparable within an allelic series)	6.49 upbm affinity estimate (log intensity, higher = more binding, comparable within an allelic series)													
GGAGCGCA	6.3 upbm affinity estimate (log intensity, higher = more binding, comparable within an allelic series)	6.37 upbm affinity estimate (log intensity, higher = more binding, comparable within an allelic series)	7.21 upbm affinity estimate (log intensity, higher = more binding, comparable within an allelic series)	7.1 upbm affinity estimate (log intensity, higher = more binding, comparable within an allelic series)	6.4 upbm affinity estimate (log intensity, higher = more binding, comparable within an allelic series)	6.31 upbm affinity estimate (log intensity, higher = more binding, comparable within an allelic series)	6.34 upbm affinity estimate (log intensity, higher = more binding, comparable within an allelic series)													
CAAATTAA	11.5 upbm affinity estimate (log intensity, higher = more binding, comparable within an allelic series)	11.5 upbm affinity estimate (log intensity, higher = more binding, comparable within an allelic series)	11.7 upbm affinity estimate (log intensity, higher = more binding, comparable within an allelic series)	9.3 upbm affinity estimate (log intensity, higher = more binding, comparable within an allelic series)	8.49 upbm affinity estimate (log intensity, higher = more binding, comparable within an allelic series)	10.1 upbm affinity estimate (log intensity, higher = more binding, comparable within an allelic series)	7.67 upbm affinity estimate (log intensity, higher = more binding, comparable within an allelic series)	13.7 upbm affinity estimate (log intensity, higher = more binding, comparable within an allelic series)	11 upbm affinity estimate (log intensity, higher = more binding, comparable within an allelic series)	12.9 upbm affinity estimate (log intensity, higher = more binding, comparable within an allelic series)		11.6 upbm affinity estimate (log intensity, higher = more binding, comparable within an allelic series)	11.1 upbm affinity estimate (log intensity, higher = more binding, comparable within an allelic series)	11 upbm affinity estimate (log intensity, higher = more binding, comparable within an allelic series)	10.7 upbm affinity estimate (log intensity, higher = more binding, comparable within an allelic series)	10.4 upbm affinity estimate (log intensity, higher = more binding, comparable within an allelic series)	7.49 upbm affinity estimate (log intensity, higher = more binding, comparable within an allelic series)		12.1 upbm affinity estimate (log intensity, higher = more binding, comparable within an allelic series)	13.2 upbm affinity estimate (log intensity, higher = more binding, comparable within an allelic series)
GCCAATTA	13.5 upbm affinity estimate (log intensity, higher = more binding, comparable within an allelic series)	13.3 upbm affinity estimate (log intensity, higher = more binding, comparable within an allelic series)	12.5 upbm affinity estimate (log intensity, higher = more binding, comparable within an allelic series)	9.95 upbm affinity estimate (log intensity, higher = more binding, comparable within an allelic series)	10.3 upbm affinity estimate (log intensity, higher = more binding, comparable within an allelic series)	12.1 upbm affinity estimate (log intensity, higher = more binding, comparable within an allelic series)	7.99 upbm affinity estimate (log intensity, higher = more binding, comparable within an allelic series)	14 upbm affinity estimate (log intensity, higher = more binding, comparable within an allelic series)	11.2 upbm affinity estimate (log intensity, higher = more binding, comparable within an allelic series)	13.6 upbm affinity estimate (log intensity, higher = more binding, comparable within an allelic series)	13 upbm affinity estimate (log intensity, higher = more binding, comparable within an allelic series)	11.9 upbm affinity estimate (log intensity, higher = more binding, comparable within an allelic series)	11.7 upbm affinity estimate (log intensity, higher = more binding, comparable within an allelic series)	11.6 upbm affinity estimate (log intensity, higher = more binding, comparable within an allelic series)	11.9 upbm affinity estimate (log intensity, higher = more binding, comparable within an allelic series)	10.9 upbm affinity estimate (log intensity, higher = more binding, comparable within an allelic series)	7.64 upbm affinity estimate (log intensity, higher = more binding, comparable within an allelic series)	13.6 upbm affinity estimate (log intensity, higher = more binding, comparable within an allelic series)	12.6 upbm affinity estimate (log intensity, higher = more binding, comparable within an allelic series)	13.3 upbm affinity estimate (log intensity, higher = more binding, comparable within an allelic series)
TAATTGGA	13.4 upbm affinity estimate (log intensity, higher = more binding, comparable within an allelic series)	13.3 upbm affinity estimate (log intensity, higher = more binding, comparable within an allelic series)	12.6 upbm affinity estimate (log intensity, higher = more binding, comparable within an allelic series)	9.96 upbm affinity estimate (log intensity, higher = more binding, comparable within an allelic series)	9.97 upbm affinity estimate (log intensity, higher = more binding, comparable within an allelic series)	11.9 upbm affinity estimate (log intensity, higher = more binding, comparable within an allelic series)	8.04 upbm affinity estimate (log intensity, higher = more binding, comparable within an allelic series)	14 upbm affinity estimate (log intensity, higher = more binding, comparable within an allelic series)	11.4 upbm affinity estimate (log intensity, higher = more binding, comparable within an allelic series)	13.7 upbm affinity estimate (log intensity, higher = more binding, comparable within an allelic series)	13 upbm affinity estimate (log intensity, higher = more binding, comparable within an allelic series)	12 upbm affinity estimate (log intensity, higher = more binding, comparable within an allelic series)	11.7 upbm affinity estimate (log intensity, higher = more binding, comparable within an allelic series)	11.8 upbm affinity estimate (log intensity, higher = more binding, comparable within an allelic series)	12 upbm affinity estimate (log intensity, higher = more binding, comparable within an allelic series)	10.9 upbm affinity estimate (log intensity, higher = more binding, comparable within an allelic series)	7.7 upbm affinity estimate (log intensity, higher = more binding, comparable within an allelic series)	13.6 upbm affinity estimate (log intensity, higher = more binding, comparable within an allelic series)	12.7 upbm affinity estimate (log intensity, higher = more binding, comparable within an allelic series)	13.4 upbm affinity estimate (log intensity, higher = more binding, comparable within an allelic series)

— PMC11006913
